Measurements as given in PubChem BioAssay AID504333 (National Center for Advancing Translational Sciences (NCATS), 2011).
Several values for one entry are separate records, joined by “and”; a condition that tells them apart may be missing. Equal values may be shown once. The whole screen tested about 360,000 compounds, of which about 16,000 (4.4%) were called active. Another 9% or so got no clear call; they are omitted. Calls follow the shape of the dose curve; as a rule, active = well fitted inhibition curve with a large enough effect; inconclusive = small, poorly fitted or top-dose-only effect; inactive = no such curve, though single readings can be large or run the other way. Shown is part of a subset that was picked to be rich in actives. Entries that show only a call come without a potency. A structure can be active in one record and inactive in another.

Biological target: Bromodomain adjacent to zinc finger domain protein 2B (Homo sapiens) (UniProt Q9UIF8)
Sequence (Q9UIF8 whole entry, looked up, the tested form may be a part): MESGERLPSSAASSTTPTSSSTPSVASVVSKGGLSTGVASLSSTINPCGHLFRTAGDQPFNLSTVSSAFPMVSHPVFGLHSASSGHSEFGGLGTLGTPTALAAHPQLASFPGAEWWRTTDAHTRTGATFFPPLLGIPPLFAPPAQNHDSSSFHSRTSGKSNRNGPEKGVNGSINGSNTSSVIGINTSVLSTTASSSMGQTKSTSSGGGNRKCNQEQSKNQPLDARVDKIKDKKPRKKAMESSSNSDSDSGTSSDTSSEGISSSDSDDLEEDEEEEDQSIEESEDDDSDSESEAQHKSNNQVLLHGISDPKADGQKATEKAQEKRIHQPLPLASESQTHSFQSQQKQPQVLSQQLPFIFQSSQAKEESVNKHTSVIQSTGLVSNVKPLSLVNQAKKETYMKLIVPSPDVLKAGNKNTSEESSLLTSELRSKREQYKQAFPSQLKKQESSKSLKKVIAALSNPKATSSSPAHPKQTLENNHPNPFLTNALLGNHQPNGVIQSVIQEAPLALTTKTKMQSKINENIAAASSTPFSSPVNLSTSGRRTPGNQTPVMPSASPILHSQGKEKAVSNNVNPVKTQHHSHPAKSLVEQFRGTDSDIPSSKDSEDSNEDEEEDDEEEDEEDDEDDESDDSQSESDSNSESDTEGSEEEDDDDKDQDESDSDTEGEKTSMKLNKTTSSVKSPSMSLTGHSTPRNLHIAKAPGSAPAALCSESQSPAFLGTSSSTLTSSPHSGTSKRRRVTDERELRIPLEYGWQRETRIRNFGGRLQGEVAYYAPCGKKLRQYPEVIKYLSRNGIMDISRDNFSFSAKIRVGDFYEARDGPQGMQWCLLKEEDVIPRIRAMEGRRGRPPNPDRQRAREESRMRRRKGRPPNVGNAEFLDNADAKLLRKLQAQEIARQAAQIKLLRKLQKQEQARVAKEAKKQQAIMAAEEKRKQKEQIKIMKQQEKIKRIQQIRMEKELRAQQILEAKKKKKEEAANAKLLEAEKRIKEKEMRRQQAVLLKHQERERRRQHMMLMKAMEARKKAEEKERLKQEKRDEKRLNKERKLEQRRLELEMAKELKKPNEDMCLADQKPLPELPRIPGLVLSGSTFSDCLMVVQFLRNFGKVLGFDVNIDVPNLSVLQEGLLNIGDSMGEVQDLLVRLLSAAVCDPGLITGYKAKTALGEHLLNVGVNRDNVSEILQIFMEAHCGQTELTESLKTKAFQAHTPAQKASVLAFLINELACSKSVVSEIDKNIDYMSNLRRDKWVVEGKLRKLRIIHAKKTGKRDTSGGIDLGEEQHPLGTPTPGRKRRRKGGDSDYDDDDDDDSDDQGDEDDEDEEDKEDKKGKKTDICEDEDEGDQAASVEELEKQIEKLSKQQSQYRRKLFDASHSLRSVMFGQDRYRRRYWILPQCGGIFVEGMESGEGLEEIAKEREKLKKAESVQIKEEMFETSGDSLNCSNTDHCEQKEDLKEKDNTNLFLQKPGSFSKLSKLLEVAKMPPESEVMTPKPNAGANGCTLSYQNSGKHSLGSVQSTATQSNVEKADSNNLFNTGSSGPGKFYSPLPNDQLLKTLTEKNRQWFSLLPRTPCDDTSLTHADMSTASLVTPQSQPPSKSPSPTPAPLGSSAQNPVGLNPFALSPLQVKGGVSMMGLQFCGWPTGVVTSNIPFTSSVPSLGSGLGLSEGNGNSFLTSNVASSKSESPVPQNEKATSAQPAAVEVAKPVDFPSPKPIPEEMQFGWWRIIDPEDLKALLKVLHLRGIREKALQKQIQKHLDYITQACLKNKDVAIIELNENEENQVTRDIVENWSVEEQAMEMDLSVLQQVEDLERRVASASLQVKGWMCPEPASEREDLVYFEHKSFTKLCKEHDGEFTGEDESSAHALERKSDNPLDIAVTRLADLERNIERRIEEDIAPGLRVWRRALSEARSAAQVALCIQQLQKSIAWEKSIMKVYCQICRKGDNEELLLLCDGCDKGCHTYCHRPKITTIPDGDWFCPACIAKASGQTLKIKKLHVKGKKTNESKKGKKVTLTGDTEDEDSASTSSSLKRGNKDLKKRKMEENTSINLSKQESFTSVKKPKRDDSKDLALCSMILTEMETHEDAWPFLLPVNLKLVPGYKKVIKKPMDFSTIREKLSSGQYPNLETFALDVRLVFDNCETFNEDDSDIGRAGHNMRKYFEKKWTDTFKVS
Test: qHTS Assay for Inhibitors of BAZ2B; also: nearly all actives have a fitted effect of over 60% in size
Conditions: AlphaScreen BAZ2B-H3K14Ac peptide displacement; series mostly up to 114 µM
Procedure, shortened: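 AlphaScreen displacement: compounds (up to 110uM) incubated 30 min at room temperature with a preformed 50 nM BAZ2B/50 nM biotinylated H3K14Ac peptide complex in PBS pH 7.4 with Tween-20. Donor and acceptor beads at 10 ug/mL final added, 20 min light-protected before reading.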
Potency is read from the fitted curve at half-maximal effect.

Row | Compound | Potency
1 | CCc1ccccc1NC(=O)Cn1c(=O)n(CC2CCC(C(=O)NCCc3ccccc3)CC2)c(=O)c2ccccc21 (centres undefined) | inactive
2 | CC(=O)c1cc(-c2ccccc2)[nH]c1N1CCCC1 | inactive
3 | CCC1CN(S(=O)(=O)c2cc(-c3cc(C)no3)ccc2C)c2cc(C)ccc2O1 (centres undefined) | inactive
4 | CCOc1ccc(C2CC(=O)c3c([nH]c(C(=O)OCc4ccccc4)c3C)C2)cc1 (centres undefined) | inactive
5 | Cc1ccc(S(=O)(=O)c2nc(NCCCn3ccnc3)sc2Cl)cc1 | inactive
6 | C(=N\Nc1ccc2ccccc2n1)/c1ccc2c(c1)OCO2 | 50.1 µM (active)
7 | Cc1cc(C)c(/C=C/c2onc(C)c2S(=O)(=O)N2CCC(C(=O)Nc3ccc(Cl)cc3C)CC2)c(C)c1 | inactive
8 | COc1ccc(OC)c(NC(=O)CN(C)CCOc2ccc(Br)cc2)c1 | inactive
9 | CCn1c2c(c(=O)n3ncc(C(=O)N4CCN(c5ccccc5)CC4)c13)CN(Cc1ccc(OC)cc1)CC2 | inactive
10 | Cc1cccc(NC(=O)CSc2nc(-c3ccco3)cc(C(F)(F)F)n2)c1C | inactive
11 | O=C(Nc1n[nH]c(C(F)(F)F)n1)c1cccs1 | inactive
12 | O=S(=O)(Cc1cc(Cl)nc(-c2cccnc2)n1)c1ccccc1 | inactive
13 | CCn1c(C(=O)Nc2cc(Cl)ccc2C)cc2sc(Cl)cc21 | inactive
14 | Cc1cccc(-n2cnc(C(=O)Nc3cccnc3)c2)n1 | inactive
15 | O=C(CCS(=O)(=O)c1ccccc1)NC1CCCC1 | inactive
16 | CCOc1ccc(NC(=O)CCC(=O)N2CC(C)Oc3ccc(C)cc32)cc1 (centres undefined) | inactive
17 | CN=c1scc(-c2cc(OC)ccc2OC)n1/N=C/c1c(C)[nH]c2ccccc12 | 35.5 µM (active)
18 | Cc1ccccc1CSc1nc2c([nH]c3ccccc32)c(=O)n1C | inactive
19 | COc1ccc(NC(=O)CSc2nc3ncccc3[nH]2)c(OC)c1 | inactive
20 | CC(=O)c1cc(C#N)c(SCC(=O)C(C)(C)C)nc1C | inactive
21 | O=C(CCCn1c(=O)c2cccn2c2cccnc21)NCc1ccc(F)cc1 | inactive
22 | O=S(=O)(c1ccc(NC(=S)NN=C(C2CC2)C2CC2)cc1)N1CCOCC1 | inactive
23 | O=C(NCCCN1CCOCC1)c1cc2c(s1)CCC2 | inactive
24 | CC(=O)N(C)c1ccc(NC(=O)C(F)(F)F)cc1 | inactive

Row | Compound | Potency
25 | CN(C(=O)CSc1nc2ccc(NC(=O)COc3ccccc3)cc2s1)c1ccccc1 | inactive
26 | COc1cc(OC)c(C(=O)Nc2ccc(N(C)C)cc2)cc1OC | 50.1 µM (active)
27 | CCOC(=O)C1CCCN(C(=O)c2ccc3c(c2)sc2nc(-c4ccc(CC)cc4)cn23)C1 (centres undefined) | inactive
28 | CC(C)(C)c1ccc(S(=O)(=O)N2CCN(C(=O)c3cc(-c4ccc(Br)cc4)n[nH]3)CC2)cc1 | inactive
29 | CCc1ccccc1NC(=O)CSc1nnc(-c2ccccc2)c(-c2ccccc2)n1 | inactive
30 | CCOc1cc(CNn2c(C)nnc2SCC(=O)NC(C)(C)C)ccc1OCC(=O)NC(C)(C)C | inactive
31 | Cc1c(C)n(Cc2ccc(Cl)cc2)c2ccc(C(=O)N3CCN(c4ccccc4F)CC3)cc12 | inactive
32 | Cc1nc2ccccn2c(=O)c1NC(=O)c1c(F)cccc1F | inactive
33 | CCCCCCn1nnc2sc(-c3ccccc3)cc2c1=O | inactive
34 | COc1ccc(CN2C(=O)C(NC(=O)c3cccc(C)c3)(C(F)(F)F)N=C2c2ccccc2)cc1 (centres undefined) | inactive
35 | CN1/C(=c2/s/c(=C3/C(=O)N(c4ccccc4)NC3=Nc3ccccc3)n(C)c2=O)C(C)(C)c2ccccc21 | 10 µM (active)
36 | O=c1[nH]c2cc(Br)ccc2n2cccc12 | inactive
37 | Cc1ccc(S(=O)(=O)Oc2ccc(/C=N/NC(=O)c3ccncc3)cc2)cc1 | inactive
38 | Oc1ccc(/C=N/N(Cc2ccccc2)c2ccccc2)cc1 | 39.8 µM (active)
39 | Cn1cccc1/C=C1\SC(=O)N(CC(=O)Nc2ccc(F)cc2)C1=O | inactive
40 | COc1cc2[nH]c(=O)n(Cc3ccc(C(=O)NCc4ccc(C)cc4)cc3)c(=O)c2cc1OC | inactive
41 | Cc1cccc(N2CCN(C(=O)/C=C/c3ccco3)CC2)c1C | 50.1 µM (active)
42 | O=C(CSc1ncn[nH]1)NCc1ccc2c(c1)OCO2 | inactive
43 | Cc1ccc(-c2cc(C(F)(F)F)c(C#N)c(SCC(=O)Nc3ccccc3)n2)cc1 | inactive
44 | Cc1ccccc1NC(=O)NCc1ccco1 | inactive
45 | CCOc1ccccc1CNC(=O)C1CCCN(S(=O)(=O)c2ccc3c(ccn3C)c2)C1 (centres undefined) | inactive
46 | CCCC(c1nnnn1C(C)(C)C)N1CCN(Cc2ccccc2)CC1 (centres undefined) | inactive
47 | COc1ccc(C(=O)Nc2ccc3nc(N4CCCCC4)cc(C)c3c2)cc1OC | inactive
48 | O=[N+]([O-])c1ccc(N/N=C2/CCCCC2c2ccccn2)c([N+](=O)[O-])c1 (centres undefined) | 31.6 µM (active)

Row | Compound | Potency
49 | CCOC(=O)c1c(/N=C/c2cc(C)ccc2O)sc2c1CCC2 | 50.1 µM (active)
50 | CC1CCCCC1NC(=O)CSc1nnc(-c2ccncc2)n1CCCN(C)C (centres undefined) | 44.7 µM (active)
51 | CC(CC(=O)N1CCN(c2ccccc2)CC1)c1ccccc1 (centres undefined) | inactive
52 | N#Cc1nc(COc2ccc(-c3ccccc3)cc2)oc1NCc1cccnc1 | 11.2 µM (active)
53 | CC(C)c1ccc2c(c1)c(SC(C)(C)C)c(CC(C)(C)C(=O)O)n2Cc1ccc(Cl)cc1 | inactive and 50.1 µM (active)
54 | Cc1ccc2nc(N(CCN(C)C)C(=O)C3=COCCO3)sc2c1 | inactive
55 | Cc1ccc(CCNC(=O)c2ccc3c(c2)nc2n3CCC(C)C2)cc1 (centres undefined) | inactive
56 | CS(=O)(=O)C1=NN2C(=N)/C(=C\c3ccc(OCCOc4ccccc4)cc3)C(=O)N=C2S1 | 50.1 µM (active)
57 | CN(C(=O)CSc1nnc(NC(=O)Nc2ccccc2)s1)c1ccccc1 | inactive
58 | COc1cccc(C(=O)Nc2ccc3nc4n(c(=O)c3c2)CCCCC4)c1 | inactive
59 | C=CCN(C(=O)c1cc(C)cc(C)c1)C1(C(=O)Nc2ccccc2)CCN(C(C)C)CC1 | inactive
60 | COc1ccc2c(Sc3ccc(C)cc3)c(C(=O)NC(C)c3ccccc3)[nH]c2c1 (centres undefined) | inactive
61 | Cc1nc2ccn(Cc3cccs3)c(=O)c2cc1C(=O)NCc1ccc(Cl)cc1 | inactive
62 | COc1cc(C(=O)NCC(c2ccc(Cl)cc2)N2CCOCC2)cc(OC)c1OC (centres undefined) | inactive
63 | Cc1ccc(C(C)C)cc1OCC(=O)Nc1ccccc1N1CCCC1 | inactive
64 | COc1ccc(CCNC(=O)c2nn(C)c3c2CSc2ccccc2-3)cc1OC | inactive
65 | Cc1ccc(NC(=O)c2cccnc2C(=O)Nc2ccc(C)cc2)cc1 | inactive
66 | O=C(CSCc1ccc(Cl)cc1)N1CCN(Cc2ccc3c(c2)OCO3)CC1 | inactive
67 | COc1ccc(-c2nc(S(=O)(=O)c3ccccc3)c(N3CCCCC3)o2)cc1 | inactive
68 | COc1ccc(Cl)cc1NC(=O)CSc1nc(=O)[nH]c2c1CCCC2 | inactive
69 | CCc1ccc(NC(=O)N2CCN(C(=O)c3nsc4ccccc34)CC2)cc1 | inactive
70 | O=S(=O)(NCC(c1ccco1)N1CCOCC1)c1cc(F)ccc1F (centres undefined) | inactive
71 | Cc1ccc(NC(=O)c2nc[nH]c2C(=O)N[C@@H](CCCCNC(=O)OC(C)(C)C)C(=O)OC(C)(C)C)cc1 | inactive
72 | Cc1nn(C(C)C(=O)NCCC2=CCCCC2)c(=O)c2nn(-c3ccccc3)c(C)c12 (centres undefined) | inactive

Row | Compound | Potency
73 | CCC(=O)N1CCc2cc(CNS(=O)(=O)c3ccc(Br)s3)ccc21 | inactive
74 | Cc1cc(-c2ccccc2)n2nc(-c3ccccc3)cc2n1 | inactive
75 | CCc1ccc2nc(N(CCCN(C)C)C(=O)c3ccc4c(c3)OCCO4)sc2c1 | inactive
76 | O=C(NCCc1ccccc1)c1cnc2sc(N3CCCC3)nn2c1=O | inactive
77 | CCOc1ccc(CNC(=O)c2cccc(Nc3nc4ccccc4n4nnnc34)c2)cc1OC | inactive
78 | CCN(CC)C(=O)N(CC)Cc1ccccc1 | inactive
79 | C/C(=N\NC(=O)Cc1ccc(Cl)cc1)c1ccccn1 | 44.7 µM (active)
80 | Cc1ccc2nc(/C(C#N)=C/c3ccc(-c4ccc(C(=O)OC(C)C)cc4)o3)[nH]c2c1 | inactive
81 | COc1ccc(NC(=O)CSc2nnc(-c3cccs3)n2Cc2ccco2)cc1OC | inactive
82 | COC(=O)c1cc(NC(=O)CN2CCN(C(C)=O)CC2)cc(C(=O)OC)c1 | inactive
83 | N[C@@H](Cc1ccccc1)C(=O)N1CCOCC1 | inactive
84 | O=C(Cc1ccc(Cl)cc1)NCC(c1cccs1)S(=O)(=O)c1ccc(Cl)cc1 (centres undefined) | inactive
85 | COc1ccc(CCNC(=O)Cn2c(=O)cc(C(F)(F)F)c3c(C)nn(C)c32)c(OC)c1 | inactive
86 | O=C(Nc1ccc(Br)cc1)c1cc2nc(-c3ccccc3)cc(-c3ccccc3)n2n1 | inactive
87 | O=C(CN1C(=O)COc2ccccc21)Nc1ccc(F)cc1 | 28.2 µM (active)
88 | Cc1nn2c(=O)cc(COC(=O)c3cccc(NC(=O)COc4ccccc4Cl)c3)nc2s1 | inactive
89 | CCOC(=O)c1cc2c(=O)n3ccccc3nc2n(CC2CCCO2)c1=NC(=O)c1ccccc1Br (centres undefined) | inactive
90 | O=C(CSc1ncc(-c2ccccc2)[nH]1)Nc1ccc(F)cc1F | inactive
91 | O=C(O)CCC(=O)NCc1ccc2[nH]c3c(c2c1)CCCC3 | inactive
92 | Cc1oc(-c2ccccc2F)nc1CS(=O)CC(=O)NCCN1CCCCC1C (centres undefined) | inactive
93 | CN1CCN(c2oc(-c3ccc(COc4ccc(Cl)cc4)o3)nc2C#N)CC1 | 25.1 µM (active)
94 | C/C=C/c1ccc(OCCCCN2CCC(C)CC2)c(OC)c1 | 35.5 µM (active)
